Each structure is given as a SMILES string. Among all 5,500 compounds or so, about 2,000 (36%) were called active. About 18% were inconclusive and are not listed. The list shows a part of the results. A number with no mark means an inactive call. Cut-off read from the data, not from the text of the source: active = normalized growth mostly below about 0.91 (no sharp cut-off); inconclusive = no clear call, values can overlap the other calls; inactive = mostly above about 0.92.

The nature of the test: chemical genetic growth profiling, strain panel (AID 1159580).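 Note: tested at 20 µM; growth read once vehicle control cultures reached saturation at 30 °C; 1 = growth at the plate median or of vehicle wells.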 The following applies: S. cerevisiae deletion strains, growth OD.
The mark [1] stands for this setting: locus YAL040C, strain CLN3, stronger effect = lower value.
Where [2] appears, read: locus YDR150W, strain NUM1, stronger effect = lower value.
The mark [3] stands for this setting: locus YER002W, strain NOP16, stronger effect = lower value.
The mark [4] stands for this setting: locus YNL175C, strain NOP13, stronger effect = lower value.
[5] abbreviates: locus YNL197C, strain WHI3, stronger effect = lower value.
Setting [6] is: locus YNL224C, strain SQS1, stronger effect = lower value.
Where [7] appears, read: locus YOR083W, strain WHI5 (second series), stronger effect = lower value.
[8] abbreviates: locus YPL055C, strain LGE1, stronger effect = lower value.
The mark [9] stands for this setting: locus YPL241C, strain CIN2, stronger effect = lower value.
The mark [10] stands for this setting: locus YCL061C, strain MRC1 (second series), stronger effect = lower value.
The mark [11] stands for this setting: locus YDR363W, strain ESC2, stronger effect = lower value.
The mark [12] stands for this setting: locus YMR263W, strain SAP30, stronger effect = lower value.
Where [13] appears, read: locus YGR229C, strain SMI1, stronger effect = lower value.
Where [14] appears, read: locus YMR307W, strain GAS1, stronger effect = lower value.

`NC(CCCCCP(=O)(O)O)C(=O)O` (stereo unspecified): the normalized growth under setting [1] was 0.977; the normalized growth under setting [2] is 0.989; the normalized growth under setting [3] was 0.973; the normalized growth under setting [4] is 1; the normalized growth under setting [5] is 0.992; the normalized growth under setting [6] is 1.01. Besides, the normalized growth under setting [7] was 0.983, the normalized growth under setting [8] is 0.999 and the normalized growth under setting [9] is 0.98.
Take `CCCCCCCCCCCCCCCC(=O)NCC(COP(=O)([O-])OCC[N+](C)(C)C)OCC` (stereo unspecified): the normalized growth is 0.322 (active) under setting [1]; 0.155 (active) under setting [10]; 0.0974 (active) under setting [2]; 0.165 (active) under setting [11]; 0.0938 (active) under setting [3]; 0.971 (locus YGR078C, strain PAC10, stronger effect = lower value). Besides, the normalized growth is, setting by setting: under setting [12], 0.619 (active); under setting [4], 0.0862 (active); under setting [5], 0.373 (active); under setting [6], 0.151 (active); under setting [7], 0.223 (active); under setting [8], 0.109 (active).
With `CCCCCCCCCCCCCCCCCC(=O)NCC(COP(=O)([O-])OCC[N+](C)(C)C)OCC` (stereo unspecified), the normalized growth is, setting by setting: under setting [1], 0.0918 (active); under setting [10], 0.0501 (active); under setting [2], 0.0538 (active); under setting [11], 0.0807 (active); under setting [3], 0.0757 (active); under setting [13], 0.0622 (active). Besides, the normalized growth by setting is: (locus YJR075W, strain HOC1, stronger effect = lower value) 0.0689 (active); under setting [12], 0.0519 (active); under setting [14], 0.0635 (active); (locus YNL128W, strain TEP1, stronger effect = lower value) 0.0936 (active); (locus YNL153C, strain GIM3, stronger effect = lower value) 0.0918 (active); under setting [4], 0.0883 (active). In addition, the normalized growth under setting [5] was 0.0927 (active), the normalized growth under setting [6] is 0.0836 (active), the normalized growth under setting [7] is 0.116 (active) and the normalized growth under setting [9] was 0.0483 (active).
Take `CCCCCCCCCCCCCCCCCCNC(=O)OCC(COP(=O)([O-])OCC[n+]1ccsc1)OC` (stereo unspecified): the normalized growth is 0.983 (locus YAL013W, strain DEP1, stronger effect = lower value); 1 under setting [1]; 1 under setting [10]; 1.03 under setting [11]; 1.01 under setting [3]; 0.936 under setting [13]. Also, the normalized growth is 1 under setting [12]; 0.968 under setting [14]; 1.03 under setting [4]; 1.06 under setting [5]; 1.03 under setting [6]; 1.01 under setting [7]. Moreover, the normalized growth was 1.04 under setting [8] and 1.01 under setting [9].

The values are drawn from PubChem BioAssay AID1159580 (chemical genetic matrix, 2015).
